This is a sample that favours compounds with a hit; in the whole collection about 19% have one here.
DT40 TDP1 no CPT = qHTS for Inhibitors of human tyrosyl-DNA phosphodiesterase 1 (TDP1): qHTS in cells in absence of CPT. DT40 Tdp1-/- hTDP1 cells, no CPT, ATP luminescence, 48 h. Potency, µM (highest dose often 46.2 µM), for the others: top-dose activity change, negative = growth inhibition, hits mostly inhibitors. actives 15% (n = 420,000). AID 686978, 2013; also: potency is read from the fitted curve at half-maximal effect; nearly all actives have a fitted effect of over 55% in size
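Stably hTDP1-transfected Tdp1-null chicken DT40 cells were treated with library compounds minus camptothecin and grown for at least 48 hr at 37 °C, after which cellular ATP was quantified by luminescence.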
IL1B secr inh = inflammasome signaling inhibition, IL-1 beta readout. THP-1 LPS/ATP IL-1B secretion, AlphaLISA, 16 h; active compounds read low. activity change, % at 57.5 µM. actives 4.7% (n = 360,000); in the data active = activity change below about -50%; inconclusive = mostly about -30% to -49%
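Secreted IL-1B measured by AlphaLISA bead assay after 16 h compound exposure of THP-1 cells; compounds (final up to 57.5 uM) added 1 h before LPS (250 ng/mL) and ATP (1.25 mM) stimulation; lower signal means less secretion.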
HT1080 IDH1KD tx = HT-1080 IDH1 knockdown cell toxicity (counter line) | actives 2% (n = 360,000) | Potency, µM (top dose mostly 46.1 µM), inactives show at the highest dose activity, negative = toxicity, usual class: cytotoxic | HT-1080 IDH1 knockdown viability, ATP luminescence, 48 h;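 also: potency is read from the fitted curve at half-maximal effect; 0% = DMSO wells and -100% = cell-free medium wells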
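Knockdown cells (IDH1KD HT-1080) received compounds 2 h after plating at 750 cells/well and were kept 48 h at 37 °C in 5% FBS RPMI. A CellTiter-Glo luminescence read gave % activity for curve fitting.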
HT1080-NT tox = kills 2HG-producing HT-1080-NT fibrosarcoma cells; HT-1080-NT fibrosarcoma viability, CellTiter-Glo ATP luminescence, 48 h; Potency, µM (highest dose often 46.1 µM), inactives show top-dose activity, negative = less viability, usual class: cytotoxic; actives 1.6% (n = 360,000); AID 686970;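 also: NT is the 2HG producing partner of a matched IDH1 knockdown line; potency is read from the fitted curve at half-maximal effect; 0% = DMSO-treated cells and -100% = media-only wells without cells; nearly all actives have a fitted effect of over 55% in size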
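Compounds were tested in concentration-response format on HT-1080-NT cells for 48 hours at 37 degrees C. Cell viability came from CellTiter-Glo luminescence; curves were classified by r2, response magnitude and activity.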
DT40 TDP1 CPT = growth inhibition of DT40 Tdp1-/-;hTDP1 cells with camptothecin (screen for TDP1 inhibitors) | chicken DT40 Tdp1-/-;hTDP1 cells + 20 nM CPT, ATP luminescence, 48 h | actives 12% (n = 420,000) | Potency, µM (top dose mostly 46.2 µM), inactives show top-dose activity change, negative = growth inhibition, most hits filed as inhibitors; also: potency is read from the fitted curve at half-maximal effect; nearly all actives have a fitted effect of over 55% in size
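Chicken DT40 Tdp1-/- cells stably complemented with human TDP1 were seeded at 400 cells/well in medium containing 20 nM camptothecin, exposed to pin-transferred compounds, and grown at 37 °C for at least 48 hr. Viability was read as ATP luminescence.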
* marks the source's active call; other numbers are inactive results; ? = inconclusive; / = not tested or not shown; ! = not confirmed by another sample; [ ] = remark or other dose. Unless noted, calls follow the shape of the dose curve; as a rule, active = well fitted curve in the direction sought with a large enough effect; inconclusive = small, poorly fitted or top-dose-only effect, or another doubt; inactive = no such curve, though single readings can be large; an effect the other way counts as inactive or inconclusive. Unless noted, % is scaled to controls: 0 for no effect and ±100 for the full control effect.

SMILES	DT40 TDP1 no CPT	IL1B secr inh	HT1080 IDH1KD tx	HT1080-NT tox	DT40 TDP1 CPT
CCOC(=O)Cc1csc(/N=C/c2c(O)n(-c3ccccc3C(F)(F)F)c(=O)c3ccccc23)n1	?	32	-12%	-2%	21µM*
Cc1cc(Br)ccc1NC(=O)CN(C)C(=O)COc1cccc2c1OC(C)(C)C2	-21%	-8	24%	11%	-18%
CC1(C)CC(=O)C=C(c2n[nH]nc2C2CC2)C1	-11%	-12	-1%	8%	2%
COc1ccc(COC(=O)CCc2c[nH]c3ccccc23)cc1F	10%	-6	16%	9%	-1%
Cc1ccccc1NC(=O)COC(=O)/C=C/c1cccc(C(F)(F)F)c1	-6%	1	14%	17%	3%
C=C(C)COc1ccc(-c2nc(N)ncc2-c2ccc(Cl)cc2)c(O)c1	?	?	-20%	?	23µM*
Cc1cc(N2O[C@H]3C=C[C@@H]2C3)no1	-4%	15	8%	2%	10%
N#CCC(=O)N/N=C/c1ccc(Cl)cc1	0%	-5	0%	-11%	?
Cc1ccc(-c2csc3ncnc(Sc4nnnn4-c4ccccc4)c23)cc1	5.6µM*	/	/	/	7.1µM*
CCCCNC(=O)C1(C)CCN1C(=O)c1ccccc1Br (centres undefined)	-5%	?	4%	17%	-1%
COc1c(NC=O)c2c(c([N+](=O)[O-])c1OC)C(=O)OC2	-11%	9	-4%	-8%	-13%
COc1ccnc(Oc2ccc(F)cc2)c1C(=O)N/C=N/OCc1cccc(F)c1	-36%	0	-4%	-4%	-8%
CCOC(=O)Cc1cn(C(=O)OC(C)(C)C)c2ccccc12	?	16	4%	5%	?
COCCCNC(=O)/C(C#N)=C/c1cccc(NC(=O)c2ccccc2Cl)c1	2.6µM*	-103*	15µM*	?	2.6µM*
CC(C)COC(=O)N1CCCCC1c1cc(C(=O)NCc2cccnc2)no1 (centres undefined)	-29%	13	12%	5%	-20%
COc1cc(C(=O)O[C@H]2C/C(C)=C/CC[C@@]3(C)O[C@@H]3[C@H](O)[C@@H]2C(C)C)cc(OC)c1OC	23µM*	0	0%	-15%	16µM*
S=C(NC1CCCC1)N1CCN(c2ccccn2)CC1	?	0	26%	10%	2%
CC1=Nc2cc(C(=O)NCC3CCCO3)ccc2Sc2ccc(Br)cc21 (centres undefined)	5.8µM*	59	16µM*	10µM*	3.7µM*
CCOC(=O)c1c(CN2CCOCC2)n(-c2ccccc2)c2cc(Br)c(O)cc12	18%	-15	-8%	6%	-16%
COc1ccc(CNC(=O)c2sc(=O)n(Cc3ccccc3OC)c2C)cc1	?	-24	6%	7%	?
CN(Cc1ccccc1C(F)(F)F)C(=O)C1CCC(=O)N(CC2CCCCC2)C1 (centres undefined)	-13%	9	-2%	3%	-23%
CCOC(=O)c1ccc(S(=O)(=O)N2CCN(C/C=C/c3ccccc3)CC2)cc1	13µM*	1	-2%	-5%	?
CCCc1cnc2c(c1SCC(=O)N1CCC(C)CC1)c(=O)n(C)c(=O)n2C	21µM*	/	/	/	16µM*
Cn1cccc1Cc1nnc(SCC(=O)Nc2ccc(F)cc2F)n1-c1ccc(F)cc1	?	-10	4%	-1%	?
CC(=O)N(C(C)=O)C1=C(C#N)C2(CCCCC2)Cc2ccccc21	-11%	-74*	?	?	-22%
SMILES	DT40 TDP1 no CPT	IL1B secr inh	HT1080 IDH1KD tx	HT1080-NT tox	DT40 TDP1 CPT
CN1C(=O)N(S(=O)(=O)c2ccc(F)c(F)c2F)C(=O)C1(C)C	-16%	-7	18%	17%	-9%
O=C(NCc1ccco1)C1CCCN1C(=O)Nc1ccc(Br)cc1 (centres undefined)	-15%	1	20%	?	-13%
CCOc1cc(C2Nc3ccccc3C(=O)N2Cc2ccco2)ccc1OCc1ccccc1Cl (centres undefined)	3.5µM*	/	/	/	10µM*
COCc1ccc(CN2CCc3c([nH]c4ccccc34)C2CC(C)C)o1 (centres undefined)	?	-23	?	?	?
O=C(Nc1ccc(N2CCOCC2)c(S(=O)(=O)Nc2ccccc2Cl)c1)c1ccccc1	?	-2	-13%	-16%	?
O=C(CSc1nnc(NC(=O)C2CC2)s1)Nc1ccc(F)cc1F	3%	-15	-1%	6%	-2%
CCN(CC)S(=O)(=O)c1cccc(C(=O)NC(C(=O)Nc2nnc(C3CC3)s2)C(C)C)c1 (centres undefined)	?	0	-4%	-11%	-5%
COC(=O)c1ccc(C23CC4(C2)[C@H](CN(Cc2ccc(-c5ccccc5)cc2)[C@@H]4c2ccccc2)C3c2ccc(C(F)(F)F)cc2)cc1 (some centres undefined)	?	0	8%	12%	?
Cc1nn(CC(O)COc2ccc3c(c2)CCC3)c(C)c1C (centres undefined)	21µM*	-15	3%	1%	?
O=C(NCc1cc(Cl)cc(Cl)c1)c1ccc2nc([C@@H]3O[C@H](CO)[C@@H](O)[C@H]3O)[nH]c2c1	-3%	24	7%	2%	4%
C/C=C(\C)C(=O)NCCN1Cc2ccccc2OC(c2ccccc2OC)C1 (centres undefined)	-27%	/	/	/	-7%[9.04 µM]
CN1C(=O)N(CC(=O)Nc2ccc3c(c2)OCO3)C(=O)C12CCCCC2	-9%	-17	-2%	0%	0%
Cc1c(C(=O)OCCOc2ccccc2)[nH]c2c1C(=O)CCC2	23µM*	?	-19%	-17%	15µM*
COc1ccc(NC(C)=O)cc1S(=O)(=O)N1CC=C(c2ccccc2)CC1	9%	8	2%	3%	0%
Cc1cccc(N2CCN(C(=O)c3cn(C)c(=O)c4c3c3ccccc3n4C)CC2)c1C	22µM*	?	18µM*	?	22µM*
O=C(NCCc1ccccn1)C1CCN(S(=O)(=O)c2ccc3ccccc3c2)CC1	-10%	-18	2%	1%	-22%
Cc1oc(S(=O)(=O)N2CCCCC2)cc1NC(=O)Nc1ccccc1	?	-17	-13%	5%	?
COC(=O)c1ccc(Cl)cc1NC(=O)N(Cc1ccc(OC)cc1)C1CCN(C(C)=O)CC1	7.3µM*	/	/	/	?
CCOC(=O)c1sc2nc(C)nc(N3CCN(S(=O)(=O)c4ccccc4)CC3)c2c1C	6.5µM*	25	3%	2%	8.2µM*

Screening data deposited in PubChem by National Center for Advancing Translational Sciences (NCATS).
